Measured values: PubChem BioAssay (NCI)
The panel holds about 83,000 compounds, 20% with a hit somewhere; the sample as a whole holds those more often.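 Results are percent growth after 48 hours of single-concentration exposure. 100 means growth as in untreated cells, lower positive values show inhibition; negative values down to -100 show cell death.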 Calls of active or inactive are those of the source. How the source made its calls: active means growth percent below 10; inactive means the rest.

Key:
Assay in all cases: NCI-60 one-dose screen, 48 h (100 = growth as untreated, 0 = no growth, -100 = all killed)
Conditions in all cases: 10 µM unless noted
HCT-15 colon = system: HCT-15 colon
HT29 colon = system: HT29 colon
SNB-75 CNS = system: SNB-75 CNS
SNB-19 CNS = system: SNB-19 CNS
U251 CNS = system: U251 CNS
PC-3 prostate = system: PC-3 prostate
SK-MEL-5 melanoma = system: SK-MEL-5 melanoma
UACC-62 melanoma = system: UACC-62 melanoma
LOX IMVI melanoma = system: LOX IMVI melanoma
SK-MEL-28 melanoma = system: SK-MEL-28 melanoma

Measured: growth

N[C@H]1CCC[C@@H]1NCCCCN1C(=O)c2cccc3cccc(c23)C1=O
inactive: HCT-15 colon 83.6% | HT29 colon 26.2% | SNB-75 CNS 75.7% | SNB-19 CNS 77% | U251 CNS 63% | PC-3 prostate 55% | SK-MEL-5 melanoma 91.6% | UACC-62 melanoma 95.7% | LOX IMVI melanoma 26.1%

CCCc1cc(=O)oc2c3c(c4c(c12)OC(C)(C)C=C4)O[C@@H](C)[C@H](C)C3=O
inactive: HCT-15 colon 98.1% | HT29 colon 41% | SNB-75 CNS 87.7% | SNB-19 CNS 93.6% | U251 CNS 65.7% | PC-3 prostate 40.7% | SK-MEL-5 melanoma 32.1% | UACC-62 melanoma 66% | LOX IMVI melanoma 81.2%

O=[N+]([O-])c1ccc(-c2cc3c(Nc4ccc(Cl)c(C(F)(F)F)c4)ncnc3s2)cc1
inactive: HCT-15 colon 10.2% | SNB-75 CNS 16.4% | SNB-19 CNS 12.1% | PC-3 prostate 11.5% | SK-MEL-28 melanoma 20.1%
active: HT29 colon 3.89% | U251 CNS 8.85% | SK-MEL-5 melanoma -42.5% | UACC-62 melanoma -1.39% | LOX IMVI melanoma 6.09%

CCOC(=O)c1nnn(C(Cc2ccccc2Cl)C(=O)OCC)c1C (centres undefined)
inactive: HCT-15 colon 107% | HT29 colon 86.8% | SNB-75 CNS 89.5% | SNB-19 CNS 104% | U251 CNS 96.1% | PC-3 prostate 94% | SK-MEL-5 melanoma 101% | UACC-62 melanoma 99.9% | LOX IMVI melanoma 104% | SK-MEL-28 melanoma 111%

CCN(CC)CCCC(C)NCc1ccccc1 (centres undefined)
inactive: HCT-15 colon 101% | HT29 colon 83.4% | SNB-75 CNS 99.8% | SNB-19 CNS 101% | U251 CNS 99.2% | PC-3 prostate 91.2% | SK-MEL-5 melanoma 108% | UACC-62 melanoma 97.5% | LOX IMVI melanoma 100%

Clc1ccc(/C=N\N=c2\scc(-c3ccc(Cl)cc3)n2/N=C/c2ccc(Cl)cc2)cc1
inactive: HCT-15 colon 111% | HT29 colon 76.5% | SNB-75 CNS 91.6% | SNB-19 CNS 90% | U251 CNS 97.6% | PC-3 prostate 102% | SK-MEL-5 melanoma 106% | UACC-62 melanoma 98.7% | LOX IMVI melanoma 109%

CN=C1C=CC(=C(c2ccc(N(C)C)cc2)c2ccc(N(C)C)cc2)C=C1
active: HCT-15 colon 7.06% | HT29 colon -37.2% | SNB-75 CNS -26.7% | SNB-19 CNS 3.16% | U251 CNS -57.5% | PC-3 prostate 2.74% | SK-MEL-5 melanoma -98.5% | UACC-62 melanoma -50.2% | LOX IMVI melanoma -59.3%

O=S(=O)(NCCNc1cc(-c2c(-c3cccc(O)c3)nc3sccn23)ccn1)c1ccc(Cl)cc1
inactive: HCT-15 colon 53.2% | HT29 colon 65.7% | SNB-19 CNS 72.7% | U251 CNS 65.9% | PC-3 prostate 49.3% | SK-MEL-5 melanoma 30.7% | UACC-62 melanoma 64.8% | LOX IMVI melanoma 63.2%
active: SNB-75 CNS 8.44%

CC1(C)N=C(N)N=C(N)N1c1cccc(CN)c1
inactive: HCT-15 colon 97.8% | HT29 colon 95.7% | SNB-75 CNS 73.6% | SNB-19 CNS 100% | U251 CNS 98.9% | PC-3 prostate 87.3% | SK-MEL-5 melanoma 109% | UACC-62 melanoma 95.9% | LOX IMVI melanoma 89.2%

c1ccc(-c2oc3ccccc3c2-c2ccccc2)cc1
inactive: HCT-15 colon 93.6% | HT29 colon 99% | SNB-75 CNS 72.5% | SNB-19 CNS 99.3% | U251 CNS 95.9% | PC-3 prostate 90% | SK-MEL-5 melanoma 84.3% | UACC-62 melanoma 80% | LOX IMVI melanoma 95.8%

COc1cc(-c2ccc(-c3ccc(C(=N)N)nc3)s2)cc(OC)c1OC
inactive: HCT-15 colon 21.4% | HT29 colon 14.2% | SNB-75 CNS 68.5% | SNB-19 CNS 65.2% | U251 CNS 28.9% | PC-3 prostate 54.7% | SK-MEL-5 melanoma 37.6% | UACC-62 melanoma 59.5%
active: LOX IMVI melanoma -14.3%

Cc1cc(C)on1
inactive: HCT-15 colon 105% | HT29 colon 107% | SNB-75 CNS 101% | SNB-19 CNS 102% | U251 CNS 98.9% | PC-3 prostate 89.9% | SK-MEL-5 melanoma 99.6% | UACC-62 melanoma 110% | LOX IMVI melanoma 102%

COC(=O)c1ccc(CSc2nnc(-c3ccncc3)o2)cc1
inactive: HCT-15 colon 108% | HT29 colon 109% | SNB-75 CNS 81.9% | SNB-19 CNS 110% | U251 CNS 104% | PC-3 prostate 87.5% | SK-MEL-5 melanoma 112% | UACC-62 melanoma 97.5%

CN1C[C@@H](c2ccc(Cl)cc2)[C@]2(NC(=S)N(c3ccccc3)C2=O)[C@@]12C(=O)NC1C=CC(Br)=C[C@H]12 (some centres undefined)
inactive: HCT-15 colon 73.5% | HT29 colon 61.5% | SNB-75 CNS 69.6% | SNB-19 CNS 86.2% | U251 CNS 72.5% | PC-3 prostate 28.1% | SK-MEL-5 melanoma 64% | UACC-62 melanoma 74.3% | LOX IMVI melanoma 75.5%

Cl.Fc1c[c-]c(-c2ccccn2)c(F)c1.[Pt].c1ccc([PH+](C[PH+](c2ccccc2)c2ccccc2)c2ccccc2)cc1
active: HCT-15 colon -80.1% | HT29 colon -64.7% | SNB-75 CNS -95.5% | SNB-19 CNS -88.9% | U251 CNS -77.1% | PC-3 prostate -57.7% | SK-MEL-5 melanoma -98.2% | UACC-62 melanoma -82.3% | LOX IMVI melanoma -88.9% | SK-MEL-28 melanoma -92.5%

COc1ccc(-c2cc(-c3cc(OC)ccc3O)[nH]c(=O)c2C#N)cc1
inactive: HCT-15 colon 60.2% | HT29 colon 28.4% | SNB-75 CNS 58.9% | SNB-19 CNS 65.4% | U251 CNS 22.5% | PC-3 prostate 52% | SK-MEL-5 melanoma 31.4% | UACC-62 melanoma 41.4% | LOX IMVI melanoma 40.5% | SK-MEL-28 melanoma 67.5%

C=C1C(=O)O[C@H]2[C@H]1CC/C(Cn1cc(CNCCc3c[nH]c4ccc(Cl)cc34)nn1)=C\CC[C@@]1(C)O[C@@H]21
inactive: HCT-15 colon 88.6% | HT29 colon 21.2% | SNB-75 CNS 69.6% | SNB-19 CNS 83.7% | U251 CNS 60.2% | PC-3 prostate 75% | SK-MEL-5 melanoma 86.6% | UACC-62 melanoma 63% | LOX IMVI melanoma 62%

CCCCCCCCN(CCCCCCCC)C(=N)c1ccnc2ccccc12
active: HCT-15 colon -88.2% | HT29 colon -87.1% | SNB-75 CNS -95.7% | SNB-19 CNS -70.8% | U251 CNS -95.6% | PC-3 prostate -88.7% | SK-MEL-5 melanoma -96.6% | UACC-62 melanoma -74.5% | LOX IMVI melanoma -100%

COc1ccc(-c2nnc(SCC(=O)NC3=NN=C(c4ccccc4)CS3)o2)cc1
inactive: HCT-15 colon 106% | HT29 colon 96.1% | SNB-75 CNS 88.1% | SNB-19 CNS 90.8% | U251 CNS 87.2% | PC-3 prostate 86.8% | SK-MEL-5 melanoma 107% | UACC-62 melanoma 95.2% | LOX IMVI melanoma 101%

COc1ccc(C(=O)/C=C/C23c4ccccc4C(c4ccccc42)C2C(=O)NC(=O)C23)cc1 (centres undefined)
inactive: HCT-15 colon 91.3% | HT29 colon 97.3% | SNB-75 CNS 85% | SNB-19 CNS 92.6% | U251 CNS 93.7% | PC-3 prostate 102% | SK-MEL-5 melanoma 95.9% | UACC-62 melanoma 90.6% | LOX IMVI melanoma 90.1%

N#Cc1c(N)n2c(nc1=Nc1ccc([N+](=O)[O-])cc1)sc1cc(Cl)ccc12
inactive: HCT-15 colon 95.9% | HT29 colon 99.2% | SNB-75 CNS 60.9% | SNB-19 CNS 95.7% | U251 CNS 85.8% | PC-3 prostate 81.8% | SK-MEL-5 melanoma 73% | UACC-62 melanoma 53.1% | LOX IMVI melanoma 79.4%

CC(=O)C(C(C)=O)c1nc2sc3cc(Cl)ccc3n2c(=N)c1C#N
inactive: HCT-15 colon 94.2% | HT29 colon 92.4% | SNB-75 CNS 41.2% | SNB-19 CNS 78.8% | U251 CNS 82.3% | PC-3 prostate 65.2% | SK-MEL-5 melanoma 74.6% | UACC-62 melanoma 61.6% | LOX IMVI melanoma 79.7% | SK-MEL-28 melanoma 103%

CC(=O)OCCc1ccccc1
inactive: HCT-15 colon 107% | HT29 colon 107% | SNB-75 CNS 74.4% | SNB-19 CNS 102% | U251 CNS 100% | PC-3 prostate 99.2% | SK-MEL-5 melanoma 105% | UACC-62 melanoma 100% | LOX IMVI melanoma 101%

Cc1cc(N(CCCNc2ccnc3cc(Cl)ccc23)Cc2ccccn2)nc(N2CCOCC2)n1
inactive: HCT-15 colon 87.3% | HT29 colon 56% | SNB-75 CNS 69.2% | SNB-19 CNS 93.9% | U251 CNS 94.8% | PC-3 prostate 74% | SK-MEL-5 melanoma 105% | UACC-62 melanoma 106%

O[C@H]1CO[C@H]2[C@@H]1OC[C@@H]2Oc1ccc(Nc2nc(Nc3ccc(F)c(Cl)c3)ncc2F)cc1Cl
active: SK-MEL-5 melanoma -90.5%
inactive: HCT-15 colon 90.8% | HT29 colon 111% | SNB-75 CNS 74.7% | SNB-19 CNS 103% | U251 CNS 108% | PC-3 prostate 102% | UACC-62 melanoma 89.4% | LOX IMVI melanoma 103%

Nc1c(C(=O)c2ccccc2)nnc2ncnn12
inactive: HCT-15 colon 111% | HT29 colon 100% | SNB-75 CNS 96.9% | SNB-19 CNS 105% | U251 CNS 95.8% | PC-3 prostate 97.9% | SK-MEL-5 melanoma 98.6% | UACC-62 melanoma 99.7% | LOX IMVI melanoma 101%

Clc1ccc(-c2nc(NCCc3ccccc3)nc3c(NCCc4ccccc4)cnn23)cc1
inactive: HCT-15 colon 72.9% | HT29 colon 41.9% | SNB-75 CNS 85.6% | SNB-19 CNS 85.6% | U251 CNS 48.4% | PC-3 prostate 51.7% | SK-MEL-5 melanoma 94.2% | UACC-62 melanoma 73.2% | LOX IMVI melanoma 60.9%

CN(C)c1ccc2cc(-c3ccccc3F)c(N)nc2c1
inactive: HCT-15 colon 37.4% | SNB-75 CNS 11.3% | SNB-19 CNS 55.1% | U251 CNS 16.8% | PC-3 prostate 31.6% | UACC-62 melanoma 40.2% | LOX IMVI melanoma 33.4%
active: HT29 colon 1.79% | SK-MEL-5 melanoma -18.8%

CCC(C)NCc1ccccc1 (centres undefined)
inactive: HCT-15 colon 107% | HT29 colon 84.9% | SNB-75 CNS 95.9% | SNB-19 CNS 102% | U251 CNS 102% | PC-3 prostate 78.1% | SK-MEL-5 melanoma 106% | UACC-62 melanoma 95.3% | LOX IMVI melanoma 102%
